Results taken from PubChem BioAssay (Tox21).
Results filed as inconclusive are left out. Entries that show only a call come without a potency. The source made the active and inactive calls. The call rests on the fitted dose curve.

What follows are compounds tested against Muscarinic acetylcholine receptor M1 (Homo sapiens) (UniProt P11229) (assay: Cholinergic receptor muscarinic 1 (CHRM1) small molecule antagonists, cell-based qHTS assay (AID 1963588; further: nearly all actives have a fitted effect of over 40% in size)). Conditions: CHRM1-CHO antagonist mode, calcium flux fluorescence; series mostly up to 61.5 µM; activity, negative = inhibition: at the top concentration.
Muscarinic acetylcholine receptor M1 (Homo sapiens), sequence (P11229 whole entry, looked up): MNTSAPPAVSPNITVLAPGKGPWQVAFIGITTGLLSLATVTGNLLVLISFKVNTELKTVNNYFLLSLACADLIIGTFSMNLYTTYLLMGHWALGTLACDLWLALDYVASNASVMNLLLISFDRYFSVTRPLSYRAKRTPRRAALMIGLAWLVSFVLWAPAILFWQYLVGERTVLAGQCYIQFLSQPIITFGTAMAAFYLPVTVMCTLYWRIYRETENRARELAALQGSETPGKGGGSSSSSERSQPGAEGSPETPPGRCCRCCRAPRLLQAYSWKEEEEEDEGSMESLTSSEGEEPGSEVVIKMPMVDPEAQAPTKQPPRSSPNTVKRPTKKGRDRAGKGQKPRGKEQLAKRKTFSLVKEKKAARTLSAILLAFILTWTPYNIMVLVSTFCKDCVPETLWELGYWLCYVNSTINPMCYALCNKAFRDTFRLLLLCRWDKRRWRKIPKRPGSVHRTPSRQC
Text: National Center for Advancing Translational Sciences [NCATS]
Division of Preclinical Innovation [DPI]
U.S. Environmental Protection Agency [EPA]
National Institutes of Environmental Health Sciences [NIEHS]
National Toxicology Program [NTP]
U.S. Food and Drug Administration [FDA]
The CHRM1 is a muscarinic receptor. This receptor plays a crucial role in learning and memory processes and has long been identified as a promising therapeutic target for the improvement of cognitive decline in Alzheimer's disease (AD). The CHRM1-CHO cell line stably expressing human muscarinic acetylcholine receptor M1 (CHRM1) can be used for screening agonists and antagonists of interactions between CHRM1 and its ligands. The CHRM1-CHO Calcium Flux Assay is a homogeneous fluorescence-based assay for detecting the intracellular calcium level using FDSS kinetic plate reader system.
Tox21 Assay Protocol Summary:
CHRM1-CHO cells were dispensed at 1000 cells/3uL/well in 1536-well black-clear bottom plates using a Multidrop Dispenser. After the assay plates were incubated at a 37 C/5% CO2 incubator for 18 h, 3 uL of Dye Loading Buffer was transferred to the assay plate by a Flying Reagent Dispenser. The assay plates were incubated at 37 C for 1h. For antagonist mode, 23 nL of compounds dissolved in DMSO, positive controls or DMSO only was transferred to the assay plate by a pin tool. After 5 min incubation at room temperature, 1.5 uL of acetylcholine at 50nM was added to each well. The fluorescence intensity in the plates was measured using FDSS 7000EX kinetic plate reader for 3 min at 1 sec intervals. Each test compound was measured at 15 concentrations in three independent runs.
With `Cn1c([N+](=O)[O-])cnc1COC(N)=O` the Potency was “inactive”. `C[Si](O[Si](C)(C)C)O[Si](C)(C)C` was tested, and the Potency was “inactive”. With `CC(=O)OCc1ccc2c(c1)OCO2` the Potency was “inactive”. In the case of `COc1ccc(C(=O)c2ccccc2)c(O)c1`, the Potency is reported as “inactive”. With `CCCCCCCCCCCCS` the Potency was “inactive”. In the case of `O=C(Nc1ccccc1SSc1ccccc1NC(=O)c1ccccc1)c1ccccc1`, the Potency is reported as “inactive”. In the case of `CC(O)COc1ccccc1` (stereo not given), the Potency is reported as “inactive”. With `CCNC(=S)NCC` the Potency was “inactive”. For `NCCN1CCNCC1`, the Potency was “inactive”. For `O=C(OCc1ccccc1)c1ccccc1`, the Potency was “inactive”. `O=C(c1ccccc1)C(O)c1ccccc1` (stereo not given) was tested, and the Potency was “inactive”. For `CC(=O)Nc1ccc2c(c1)Cc1cc(NC(C)=O)ccc1-2`, the Potency was “inactive”. `CCCCCCCCCC` was tested, and the Potency was “inactive”. For `CC(=O)c1ccccc1`, the Potency was “inactive”. `CC(C)(CO)COC(=O)C(C)(C)CO` was tested, and the Potency was “inactive”. For `Oc1cccc(O)c1`, the Potency was “inactive”. `CCCCCCCCCCCCCCCCO` was tested, and the Potency was “inactive”. In the case of `CC(C)=CCCC(C)CCO` (stereo not given), the Potency is reported as “inactive”. With `O=S1(=O)CCCO1` the Potency was “inactive”. `O=C(O)c1ccc2c(c1)C(=O)OC2=O` was tested, and the Potency was “inactive”. With `Nc1cccc(C(F)(F)F)c1` the Potency was “inactive”. In the case of `CC1=CCC2CC1C2(C)C` (stereo not given), the Potency is reported as “inactive”. `CCOCCOCCO` was tested, and the Potency was “inactive”. For `Cc1ccc(C)c(O)c1`, the Potency was “inactive”. In the case of `CC(C)(CO)CO`, the Potency is reported as “inactive”. For `C=CCOC(=O)c1ccccc1C(=O)OCC=C`, the Potency was “inactive”. For `CCCCCCCCCCCCCC(=O)OC(C)C`, the Potency was “inactive”. With `CC(C)CCCCCCCOC(=O)CCCCC(=O)OCCCCCCCC(C)C` the Potency was “inactive”. For `CCCCCCC=O`, the Potency was “inactive”. In the case of `CCCCOCCOCCSC#N`, the Potency is reported as “inactive”. In the case of `Nc1ccc(S(=O)(=O)Nc2cnc3ccccc3n2)cc1`, the Potency is reported as “inactive”. For `COC(=O)/C=C\C(=O)OC`, the Potency was “inactive”. With `NC(=O)N/N=C/c1ccc([N+](=O)[O-])o1` the Potency was “inactive”. For `C=C(C)OC(C)=O`, the Potency was “inactive”. In the case of `Nc1cc([N+](=O)[O-])ccc1C(=O)O`, the Potency is reported as “inactive”. With `Cc1ccc(S(=O)(=O)Oc2ccc(N=Nc3ccc(-c4ccc(N=Nc5c(O)ccc6cc(S(=O)(=O)O)cc(S(=O)(=O)O)c56)c(C)c4)cc3C)cc2)cc1` the Potency was “inactive”. In the case of `CC(C)[N+](C)(CCOC(=O)C1c2ccccc2Oc2ccccc21)C(C)C`, the “activity, negative = inhibition” value is reported as -88.3% (inactive). `Nc1ccc(C(=O)O)cc1` was tested, and the Potency was “inactive”. With `NC(=O)OCC(COC(N)=O)c1ccccc1` the Potency was “inactive”. With `CCCCCCCCCCC=CC1CC(=O)OC1=O` (stereo not given) the Potency was “inactive”.
